# In PubChem BioAssay AID1159580 (chemical genetic matrix, 2015):
# Screen size: about 5,500 compounds; about 2,000 (36%) were called active. About 18% were inconclusive and are not listed. The list shows a part of the results. A number with no mark means an inactive call. No stated cut-off is given here; in the data, active means normalized growth mostly below about 0.91 (no sharp cut-off); inconclusive means no clear call, values can overlap the other calls; inactive means mostly above about 0.92.
# Test: chemical genetic growth profiling, strain panel (AID 1159580);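 further: tested at 20 µM; growth read once vehicle control cultures reached saturation at 30 °C; 1 = growth at the plate median or of vehicle wells; lower values mean less growth of the strain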
# Conditions: S. cerevisiae deletion strains, growth OD
structure (smiles),measurement,setting,value
COc1ccc(-c2c(OC)c3c(OC)c4c(cc3oc2=O)OC(C)(C)C=C4)cc1,normalized growth,"locus YBR021W, strain FUR4, hits give low values",1.08
same,normalized growth,"locus YBR229C, strain ROT2, hits give low values",1.03
same,normalized growth,"locus YCL029C, strain bik1, hits give low values",0.974
same,normalized growth,"locus YDL035C, strain GPR1, hits give low values",1.09
same,normalized growth,"locus YDL074C, strain BRE1, hits give low values",1.18
same,normalized growth,"locus YDL101C, strain DUN1, hits give low values",0.99
same,normalized growth,"locus YDL185W, strain tfp1, hits give low values",0.988
same,normalized growth,"locus YDL192W, strain arf1, hits give low values",1.08
same,normalized growth,"locus YDR101C, strain arx1, hits give low values",1.07
same,normalized growth,"locus YDR162C, strain NBP2, hits give low values",1.06
same,normalized growth,"locus YDR318W, strain mcm21, hits give low values",1
same,normalized growth,"locus YDR388W, hits give low values",0.983
same,normalized growth,"locus YDR502C, strain sam2, hits give low values",1.05
same,normalized growth,"locus YEL061C, strain CIN8, hits give low values",1.02
same,normalized growth,"locus YER110C, hits give low values",0.973
same,normalized growth,"locus YER155C, strain BEM2, hits give low values",1.01
same,normalized growth,"locus YER167W, strain BCK2, hits give low values",1.01
same,normalized growth,"locus YGL078C, strain dbp3, hits give low values",1.02
same,normalized growth,"locus YGL086W, strain mad1, hits give low values",1.05
same,normalized growth,"locus YGL248W, strain PDE1, hits give low values",1.07
same,normalized growth,"locus YGR135W, strain pre9, hits give low values",1.02
same,normalized growth,"locus YGR252W, strain gcn5, hits give low values",1.21
same,normalized growth,"locus YHR030C, strain SLT2, hits give low values",1
same,normalized growth,"locus YHR079C, strain IRE1 (second series), hits give low values",0.991
same,normalized growth,"locus YHR094C, strain hxt1, hits give low values",1
same,normalized growth,"locus YHR129C, strain ARP1, hits give low values",1.02
same,normalized growth,"locus YHR200W, strain rpn10, hits give low values",1.04
same,normalized growth,"locus YIL066C, strain RNR3, hits give low values",1.01
same,normalized growth,"locus YIL073C, strain SPO22, hits give low values",1.12
same,normalized growth,"locus YIL125W, strain kgd1, hits give low values",1.02
same,normalized growth,"locus YIR030C, strain dcg1, hits give low values",1.01
same,normalized growth,"locus YJL095W, strain BCK1, hits give low values",1.08
same,normalized growth,"locus YJL134W, strain LCB3, hits give low values",0.991
same,normalized growth,"locus YJL168C, strain set2, hits give low values",1
same,normalized growth,"locus YJL187C, strain SWE1 (second series), hits give low values",1
same,normalized growth,"locus YJR075W, strain HOC1, hits give low values",1
same,normalized growth,"locus YKL009W, strain mrt4, hits give low values",1.03
same,normalized growth,"locus YKL068W, hits give low values",1.03
same,normalized growth,"locus YKL085W, strain MDH1 (second series), hits give low values",1.04
same,normalized growth,"locus YKL085W, strain MDH1, hits give low values",1.04
same,normalized growth,"locus YKL190W, strain CNB1, hits give low values",0.988
same,normalized growth,"locus YKR001C, strain vps1, hits give low values",1.09
same,normalized growth,"locus YLR039C, strain RIC1, hits give low values",1.22
same,normalized growth,"locus YLR058C, strain SHM2, hits give low values",1.01
same,normalized growth,"locus YLR102C, strain apc9, hits give low values",0.972
same,normalized growth,"locus YLR268W, strain sec22, hits give low values",1.04
same,normalized growth,"locus YLR330W, strain CHS5, hits give low values",1.03
same,normalized growth,"locus YLR342W, strain FKS1 (second series), hits give low values",1.03
same,normalized growth,"locus YLR371W, strain rom2, hits give low values",0.992
same,normalized growth,"locus YML016C, strain PPZ1, hits give low values",1.01
same,normalized growth,"locus YML032C, strain rad52, hits give low values",0.987
same,normalized growth,"locus YML124C, strain tub3, hits give low values",1.03
same,normalized growth,"locus YMR078C, strain ctf18, hits give low values",0.993
same,normalized growth,"locus YMR223W, strain ubp8, hits give low values",1.02
same,normalized growth,"locus YMR307W, strain GAS1, hits give low values",1.32
same,normalized growth,"locus YNL067W, strain RPL9B, hits give low values",1
same,normalized growth,"locus YNL153C, strain GIM3, hits give low values",1.01
same,normalized growth,"locus YNL233W, strain BNI4, hits give low values",1.05
same,normalized growth,"locus YNL250W, strain rad50, hits give low values",0.999
same,normalized growth,"locus YNL271C, strain bni1, hits give low values",1.03
same,normalized growth,"locus YNL298W, strain CLA4, hits give low values",1.03
same,normalized growth,"locus YNL307C, strain MCK1, hits give low values",0.967
same,normalized growth,"locus YNR052C, strain pop2, hits give low values",1.02
same,normalized growth,"locus YOL006C, strain TOP1, hits give low values",1.54 [resistant] (active)
same,normalized growth,"locus YOL012C, strain htz1",1.03
same,normalized growth,"locus YOL147C, strain pex11, hits give low values",0.997
same,normalized growth,"locus YOR061W, strain CKA2, hits give low values",1.02
same,normalized growth,"locus YOR069W, strain VPS5, hits give low values",0.993
same,normalized growth,"locus YOR136W, strain idh2, hits give low values",1
same,normalized growth,"locus YOR144C, strain elg1, hits give low values",1.03
same,normalized growth,"locus YOR184W, strain ser1, hits give low values",1.11
same,normalized growth,"locus YOR316C, strain cot1, hits give low values",0.975
same,normalized growth,"locus YPL055C, strain LGE1, hits give low values",1.16
same,normalized growth,"locus YPR119W, strain clb2, hits give low values",0.978
same,normalized growth,"locus YPR141C, strain kar3, hits give low values",1.03
same,normalized growth,"locus YPR163C, strain tif3, hits give low values",1
same,normalized growth,"locus YPR167C, strain met16, hits give low values",1.01
same,normalized growth,"strain wtn01, hits give low values",1.07
